Source: the OligoGym collection

Each sequence was assayed against SRSF6 (assay: pooled miR-30 sensor sort-seq; sequence = guide strand). Details: shRNA.
Further: reference of the scale not given here.

Row | Sequence | sensor-assay potency score (higher = more potent)
1 | TTGACTTTGAGCGAGATCTAGA | -0.299
2 | TTGAGCGAGATCTAGAACGGGA | 0.0866
3 | TAGATCTGCTTCGAGAATGTGA | -0.00685
4 | TTTGAGGTCTACTTCGAGGAGG | -0.608
5 | TACTTCGTGACCGTCTTCTAGA | -0.126
6 | ATTTTTGAGGTCTACTTCGAGG | -1.54
7 | TTGATCTTGACTTTGAGCGAGA | -0.415
8 | TTGATCGAGAACGTGATCGACC | -0.727
9 | TAGATTTGCTCTTTGATCTAGA | 0.174
10 | TTGATCTAGATTTCCTGCCTTT | 0.199
11 | TTAGATTTGCTCTTTGATCTAG | 0.289
12 | TTGAAGTAGCTCTTTTTGGTGG | -0.375

Each sequence was assayed against SRSF7 in the same assay as above. Details: shRNA.

Row | Sequence | sensor-assay potency score (higher = more potent)
13 | TAGATCTTCTGAGTGAAGCTGA | 0.474
14 | TTTCTCGCAATCCATACAGTTC | -1
15 | TTGATCTTGACCTCGACGGGGA | 0.107
16 | TATCAAAACGTGATCTCCGAGG | -0.606
17 | TAGACCTGGATCTTGATCTTGA | -0.00181
18 | TTGATCGTCGAGGAGATGCTGA | -0.317
19 | TAAAGGACCATAATAACTGAAA | -1.16
20 | TTTCTAACTCTCCTTTGCCAGC | -1.58
21 | TGCATCTCTAGGATCTTCGAAT | -1.39
22 | TTCTGAGTGAAGCTGATCTTGA | -0.735
23 | TAGATCTTGATCGTCGAGGAGA | -0.545
24 | TTACCAACATACACCTTGGTTT | -0.665

These sequences were tested against SS18 in the same assay as above. Details: shRNA.

Row | Sequence | sensor-assay potency score (higher = more potent)
25 | TTTATCTTTATAGCACACCATT | -1.15
26 | ATTGTCATCCAACATCTTCTGA | -0.704
27 | TTATACACTGAATAAGATGGTT | -0.124
28 | TTGGTTAACTTGACCCATCATT | -0.57
29 | TTGTCATCTGATTCTGTACTGG | -0.29
30 | TAGAATCTGCTATTGTAGCAAG | -0.645
31 | TTTGTGTGCAACATCTGCTGAT | 0.199
32 | TATTGTATTGCTGAGAAGGAGG | -1.18
33 | TATTGTAGCAAGGTATACCAAG | -0.903
34 | TTGTGTGCAACATCTGCTGATA | -0.703
35 | TTGTCATCCAACATCTTCTGAA | -0.31
36 | TTTCAGTCTGTAACAGTCCATT | -0.917
